# Measurements published in PubChem BioAssay AID651742 (Broad Institute, 2012).
# Out of some 5,600 compounds screened, about 780 (14%) were called active. Inconclusive results (about 3%) are left out. Only a sample is shown. Values without a mark were called inactive.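 Rule for the calls: active = mean signal decrease across replicates above about 35% based on untreated-well scatter, with enough replicates individually passing (limit read from the data); inconclusive = no rule stated though some were filed; inactive = the rest.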
# Experiment: cytotoxicity in mouse NIH/3T3 fibroblasts, confirmation, cytotoxicity control for T. cruzi proliferation inhibitor project, cell-based, cherry-pick, single point (AID 651742);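 note: 0% = median of neutral control wells and 100% = median of positive control wells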
# Details: NIH/3T3 viability, CellTiter-Glo ATP luminescence, 90 h; at 8.35 µM; active compounds read high
row,SMILES,cytotoxicity (signal decrease)
1,COc1ccc(CN(C)C[C@H]2OCCCC[C@H](C)Oc3ccc(NC(=O)Nc4ccc5c(c4)OCO5)cc3C(=O)N([C@H](C)CO)C[C@@H]2C)cc1,45.5% (active)
2,C[C@@H]1CN([C@@H](C)CO)S(=O)(=O)c2ccc(-c3cccc(F)c3)cc2O[C@@H]1CN(C)S(=O)(=O)c1ccccc1,46.5% (active)
3,CC(C)(C)[S@@](=O)N1Cc2cc(C(=O)NCc3ccc4c(c3)OCO4)nc(-c3cccc(-c4ccccc4)c3)c2[C@H]1CCO,24%
4,C[C@@H]1CCCCO[C@H](CN(C)Cc2ccc(Cl)c(Cl)c2)[C@H](C)CN([C@@H](C)CO)C(=O)c2cc(NC(=O)C3CCCCC3)ccc2O1,12.1%
5,C[C@H]1CN([C@@H](C)CO)S(=O)(=O)c2ccc(C#CCN(C)C)cc2O[C@@H]1CN(C)Cc1ccc(F)cc1,48.1% (active)
6,COc1cccc(C#Cc2ccc([C@@H]3[C@H](C#N)N[C@H]3CO)cc2)c1,-25.2%
7,O=C(C[C@@H]1C[C@@H]2c3cc(NC(=O)c4ccc5c(c4)OCO5)ccc3O[C@@H]2[C@@H](CO)O1)NCc1ccc(Cl)cc1,-20.7%
8,COc1ccc(-c2ccc([C@H]3[C@H]4CN(C(=O)c5ccc6c(c5)OCO6)CCCCN4[C@H]3CO)cc2)cc1,44.1% (active)
9,C[C@@H]1CN([C@@H](C)CO)C(=O)Cc2cc(NC(=O)C3CCCCC3)ccc2O[C@@H]1CN(C)Cc1ccc(C(=O)Nc2ccccc2N)cc1,37.8% (active)
10,COc1cccc(S(=O)(=O)Nc2ccc3c(c2)[C@H]2C[C@H](CC(=O)NCc4ccc(Cl)cc4)O[C@H](CO)[C@H]2O3)c1,-23.8%
11,OC[C@@H]1[C@H](c2ccc(C#CC3(O)CCCC3)cc2)[C@H]2CN(Cc3cncnc3)CCCCN12,13.7%
12,C[C@@H]1CN([C@@H](C)CO)C(=O)c2cc(NC(=O)Cc3ccccc3)ccc2O[C@@H]1CN(C)Cc1ccc(Oc2ccccc2)cc1,27.9%
13,CC(C)C#Cc1ccc2c(c1)O[C@H](CN(C)Cc1ccccc1)[C@H](C)CN([C@@H](C)CO)S2(=O)=O,41.7% (active)
14,C[C@@H]1CN([C@H](C)CO)C(=O)c2cc(/C=C/c3ccccc3)cnc2O[C@@H]1CN(C)Cc1ccncc1,0.61%
15,CCCNC(=O)N(C)C[C@@H]1Oc2ncc(C#Cc3ccccc3F)cc2C(=O)N([C@@H](C)CO)C[C@H]1C,-5.73%
16,OC[C@H]1[C@H](c2ccc(-c3cccc(F)c3)cc2)[C@@H]2CN(Cc3cncnc3)CCCCN12,13.1%
17,C[C@@H]1CCCCO[C@H](CN(C)S(=O)(=O)c2ccc(F)cc2)[C@H](C)CN([C@@H](C)CO)C(=O)c2cc(NS(=O)(=O)c3ccccc3)ccc2O1,-7.76%
18,O=C(Nc1cc(F)ccc1F)N1CCCCN2[C@H](CO)[C@@H](c3ccc(-c4cncnc4)cc3)[C@H]2C1,15%
19,C/C=C/c1ccc([C@H]2[C@H]3CN(S(=O)(=O)c4ccccc4)CCCCN3[C@H]2CO)cc1,20.3%
20,CCN(C[C@H]1[C@H](c2ccccc2)[C@H](CO)N1C(=O)C1CC1)C(=O)NC1CCCC1,-12.5%

row,SMILES,cytotoxicity (signal decrease)
1,CCCC#Cc1ccc([C@H]2[C@H](CO)N3CCCCN(C(=O)c4ccc5c(c4)OCO5)C[C@@H]23)cc1,35.2% (active)
2,C[C@H]1CCCCO[C@H](CN(C)S(=O)(=O)c2ccc(Cl)cc2)[C@@H](C)CN([C@@H](C)CO)C(=O)c2cc(NC(=O)Nc3ccc4c(c3)OCO4)ccc2O1,6.45%
3,Cc1noc(C)c1S(=O)(=O)Nc1ccc2c(c1)C(=O)N([C@@H](C)CO)C[C@@H](C)[C@H](CN(C)S(=O)(=O)c1ccc(Cl)cc1)OCCCC[C@H](C)O2,-13.7%
4,C[C@H](CO)N1C[C@H](C)[C@@H](CN(C)S(=O)(=O)c2ccccc2)Oc2ncc(C#Cc3ccccc3F)cc2C1=O,37.2% (active)
5,COc1ccc(NC(=O)N(C)C[C@@H]2OCCCC[C@@H](C)Oc3ccc(NS(=O)(=O)c4ccc(Cl)cc4)cc3C(=O)N([C@H](C)CO)C[C@H]2C)cc1,-38.7%
6,C[C@@H]1CCCCO[C@H](CN(C)C(=O)NC2CCCCC2)[C@H](C)CN([C@H](C)CO)C(=O)c2cc(NS(=O)(=O)c3ccc(Cl)cc3)ccc2O1,-21.2%
7,C[C@H](CO)N1C[C@H](C)[C@@H](CN(C)Cc2ccc(C(F)(F)F)cc2)OCCCC[C@H](C)Oc2ccc(NC(=O)C3CCCCC3)cc2C1=O,27.4%
8,CNC[C@H]1OCCCC[C@H](C)Oc2ccc(NC(=O)Nc3c(C)noc3C)cc2C(=O)N([C@H](C)CO)C[C@H]1C,6.78%
9,C[C@@H]1CN([C@H](C)CO)C(=O)c2cccc(NC(=O)c3cnccn3)c2O[C@@H]1CN(C)Cc1ccc(C(=O)Nc2ccccc2N)cc1,32.5%
10,COc1ccc(NC(=O)N2CC[C@@H]3[C@@H](CO)N(C)c4ccc(-c5cccc(F)c5)cc4[C@@H]32)cc1,1.1%
11,O=C(Nc1ccccc1F)N1CCCCN2[C@H](CO)[C@@H](c3ccc(-c4cccnc4)cc3)[C@H]2C1,5.63%
12,C[C@@H]1CN([C@H](C)CO)S(=O)(=O)c2ccc(C3=CCCC3)cc2O[C@H]1CN(C)Cc1ccccc1F,32%
13,N#Cc1cccc(-c2ccc([C@H]3[C@H](CO)N4CCCCN(C(=O)Nc5cccc(F)c5)C[C@@H]34)cc2)c1,32.4%
14,CC(C)(O)C#Cc1ccc([C@@H]2[C@H](CO)N3CCCCN(C(=O)c4cccc(F)c4)C[C@@H]23)cc1,-14.5%
15,O=S(=O)(Cc1ccccc1)N1CCCCN2[C@@H](CO)[C@H](c3ccc(-c4ccccc4)cc3)[C@@H]2C1,41.5% (active)
16,C[C@@H]1CN([C@@H](C)CO)C(=O)CCCn2cc(nn2)CO[C@@H]1CN(C)S(=O)(=O)c1ccccc1F,-3.89%
17,COc1ccc(-c2ccc3c(c2)[C@@H]2[C@@H](CCN2C(=O)Cc2ccccn2)[C@H](CO)N3C)cc1,3.57%
18,C[C@@H]1CN([C@@H](C)CO)C(=O)c2cc(NC(=O)Nc3cccc4ccccc34)ccc2O[C@@H](C)CCCCO[C@H]1CN(C)Cc1ccccc1,22.3%
19,COc1ccc(S(=O)(=O)Nc2ccc3c(c2)C(=O)N([C@H](C)CO)C[C@@H](C)[C@@H](CN(C)CC2CCCCC2)OCCCC[C@@H](C)O3)cc1,33.5%
20,CC(C)CC#Cc1ccc2c(c1)O[C@H](CN(C)Cc1ccccc1F)[C@@H](C)CN([C@@H](C)CO)S2(=O)=O,-3.93%

row,SMILES,cytotoxicity (signal decrease)
1,CN(C)C(=O)c1ccc(-c2ccc([C@H]3[C@@H](CO)N4CCCCN(CC5CC5)C[C@H]34)cc2)cc1,-1.46%
2,O=C(C[C@H]1CC[C@@H]2[C@H](COC[C@H](O)CN2Cc2ccc(Oc3ccccc3)cc2)O1)N1CCN(c2ccccc2)CC1,-0.257%
3,C[C@@H]1CN([C@H](C)CO)C(=O)CCCn2nncc2CO[C@@H]1CN(C)Cc1ccc(C(=O)Nc2ccccc2N)cc1,14.8%
4,C[C@@H]1CN([C@H](C)CO)C(=O)c2cc(NC(=O)Nc3ccc(F)cc3)ccc2O[C@@H](C)CCCCO[C@H]1CN(C)Cc1ccc(Cl)c(Cl)c1,40.8% (active)
5,CC(C)C#Cc1ccc([C@H]2[C@H](CO)N3CCCCN(C(=O)NC(C)C)C[C@@H]23)cc1,13.1%
6,CCC(=O)N1CC[C@@H]2[C@@H](CO)N(C)c3ccc(-c4ccc(F)cc4)cc3[C@@H]21,-22.3%
7,C[C@@H]1CN([C@@H](C)CO)C(=O)c2cc(C#CC3CCCCC3)cnc2O[C@H]1CN(C)S(=O)(=O)c1ccccc1,17.3%
8,C[C@@H]1CCCCO[C@@H](CN(C)Cc2ccc(C(F)(F)F)cc2)[C@@H](C)CN([C@H](C)CO)C(=O)c2cc(NC(=O)Nc3ccccc3)ccc2O1,-2.03%
9,O=C(c1cccc(F)c1)N1CC[C@@H]2[C@@H](CO)Nc3ccc(C#Cc4cccc(F)c4)cc3[C@@H]21,27.7%
10,Cc1ccc(S(=O)(=O)Nc2ccc3c(c2)C(=O)N([C@H](C)CO)C[C@H](C)[C@H](CN(C)Cc2ccc(Cl)c(Cl)c2)O3)cc1,17%
11,O=C(c1ccccn1)N1CC[C@@H]2[C@H]1c1cc(-c3ccccc3)ccc1N[C@@H]2CO,3.39%
12,O=C(Nc1ccc(-c2ccccc2)cc1)[C@H]1[C@H](CO)[C@H]2Cn3c(cccc3=O)[C@H]2N1CC1CC1,8.32%
13,C[C@@H]1CCCCO[C@@H](CN(C)C(=O)Nc2ccc(F)cc2)[C@H](C)CN([C@H](C)CO)C(=O)c2cc(NC(=O)Nc3cccc4ccccc34)ccc2O1,1.18%
14,COc1ccc(S(=O)(=O)N2CCCCN3[C@H](CO)[C@@H](c4ccc(C#CC(C)C)cc4)[C@H]3C2)cc1,27.6%
15,N#C[C@H]1[C@@H](c2ccc(C3=CCCCC3)cc2)[C@@H](CO)N1C(=O)NC1CCCCC1,42.8% (active)
16,Cc1ccccc1S(=O)(=O)N1CC[C@H]2[C@H](CO)Nc3ccc(-c4cccc(F)c4)cc3[C@H]21,52.4% (active)
17,CC(C)CC#Cc1ccc2c(c1)O[C@H](CN(C)C(=O)C1CC1)[C@@H](C)CN([C@@H](C)CO)S2(=O)=O,22.1%
18,C[C@H](CO)N1C[C@H](C)[C@@H](CN(C)C(=O)C2CCCCC2)Oc2cc(-c3ccccc3)ccc2S1(=O)=O,26.2%
19,C[C@H]1CCCCO[C@H](CN(C)Cc2ccccc2)[C@@H](C)CN([C@@H](C)CO)C(=O)c2cc(NC(=O)NC3CCCCC3)ccc2O1,12.5%
20,O=C(CN1CCOCC1)N1CCCCN2[C@@H](CO)[C@H](c3ccc(/C=C/c4ccccc4)cc3)[C@@H]2C1,32.3%
